In the supplement of paper PMC3545927:
The list shows a part of the results. How many sequences the whole screen found active is unknown.

B1: HC2529 (peptide)
chain: CASTPCSYHLAGNASASA
B2: HC2207 (peptide)
chain: CAEVVTSFWVAGNASASA
B3: HC2484 (peptide)
chain: CASIPCSAHLAGNASASA
B4: HC101 (peptide)
chain: CAVVCCAMSYAGNASASA
B5: HC1295 (peptide)
chain: CASVPAEILRAGNASASA
B6: HC921 (peptide)
chain: CAYDAGCAWYAGNASASA
B7: HC543 (peptide)
chain: CALVSFLVFFAGNASASA
B8: FS-2238 (peptide)
chain: CARSRKAVDWAGNASASA
B9: FS-2815 (peptide)
chain: CARSRRAVSVAGNASASA
B10: FS-3239 (peptide)
chain: CARSRRTICVAGNASASA
B11: HC218 (peptide)
chain: CARSRNLGKVAGNASASA
B12: FS-1975 (peptide)
chain: CARSNRDVFVAGNASASA
B13: FS-1052 (peptide)
chain: CAPPSRRRRPAGNASASA
B14: FS-2526 (peptide)
chain: CARSRKIAESAGNASASA
B15: FS-3234 (peptide)
chain: CARSFRSVTSAGNASASA
B16: FS-194 (peptide)
chain: CASQGRRRRPAGNASASA
B17: FS-1407 (peptide)
chain: CARSRRRRRPAGNASASA
B18: FS-3092 (peptide)
chain: CARSRRAATSAGNASASA
B19: FS-3265 (peptide)
chain: CARSRRTWELAGNASASA
B20: HC2570 (peptide)
chain: CASTPCSAHVAGNASASA
B21: HC1147 (peptide)
chain: CASGSWLRDIAGNASASA
B22: HC757 (peptide)
chain: CAVDFIPVENAGNASASA
B23: FS-474 (peptide)
chain: CAPNSPSKRGAGNASASA
B24: FS-1377 (peptide)
chain: CAMWERYCRGAGNASASA
B25: FS-1177 (peptide)
chain: CAVLQRSKRGAGNASASA
B26: FS-313 (peptide)
chain: CAVTVRWKRGAGNASASA
B27: FS-286 (peptide)
chain: CAQQSRSKRGAGNASASA
B28: FS-790 (peptide)
chain: CAHCSRSKRPAGNASASA
B29: HC475 (peptide)
chain: CAIRMYVGGVAGNASASA
B30: HC404 (peptide)
chain: CAWHYPPKPCAGNASASA
B31: HC917 (peptide)
chain: CADSSVLCECAGNASASA
B32: HC141 (peptide)
chain: CAEVVTATWVAGNASASA
B33: HC1310 (peptide)
chain: CAETWKKPDYAGNASASA
B34: HC2074 (peptide)
chain: CAVVCCSMKYAGNASASA
B35: HC2023 (peptide)
chain: CAVVACSMSYAGNASASA
B36: FS-1490 (peptide)
chain: CASRSRRRRRAGNASASA
B37: FS-1081 (peptide)
chain: CASKGRIRRRAGNASASA
B38: FS-302 (peptide)
chain: CASRGRRRRRAGNASASA
B39: HC889 (peptide)
chain: CACVTQTVDFAGNASASA
B40: HC591 (peptide)
chain: CAIPPLNVRGAGNASASA
B41: FS-3173 (peptide)
chain: CARTRRALSDAGNASASA
B42: FS-2834 (peptide)
chain: CARTRRLLDKAGNASASA
B43: HC462 (peptide)
chain: CAITPRCLVDAGNASASA
B44: FS-3110 (peptide)
chain: CARTPRGLDDAGNASASA
B45: FS-2832 (peptide)
chain: CARTPRPGEQAGNASASA
B46: FS-2615 (peptide)
chain: CARTRRHLHDAGNASASA
B47: FS-2097 (peptide)
chain: CARTRRLLWAAGNASASA

Target: furin, P09958
Assay: furin cleavage Z-score vs untreated control; higher = more cleavage, active = 3.5 or more, inactive = 1 or less, 8 variable residues between constant flanks
Method in brief: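 Purified furin cleaved 8-mer peptides that were fused to a cDNA oligonucleotide and held on magnetic beads by their N-terminus. Each 0.01 ml reaction used a 1:10 enzyme:substrate ratio in 50 mM HEPES pH 7.5 with CaCl2 and NaCl and ran 7.5, 15 or 30 min. Released DNA was adapter-tagged by PCR and sequenced, and read counts gave abundance. The cleavage Z-score came from log counts against furin-free reactions, lowess-adjusted and scaled by median absolute deviation.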

Sequence of furin, P09958 (P09958 whole entry): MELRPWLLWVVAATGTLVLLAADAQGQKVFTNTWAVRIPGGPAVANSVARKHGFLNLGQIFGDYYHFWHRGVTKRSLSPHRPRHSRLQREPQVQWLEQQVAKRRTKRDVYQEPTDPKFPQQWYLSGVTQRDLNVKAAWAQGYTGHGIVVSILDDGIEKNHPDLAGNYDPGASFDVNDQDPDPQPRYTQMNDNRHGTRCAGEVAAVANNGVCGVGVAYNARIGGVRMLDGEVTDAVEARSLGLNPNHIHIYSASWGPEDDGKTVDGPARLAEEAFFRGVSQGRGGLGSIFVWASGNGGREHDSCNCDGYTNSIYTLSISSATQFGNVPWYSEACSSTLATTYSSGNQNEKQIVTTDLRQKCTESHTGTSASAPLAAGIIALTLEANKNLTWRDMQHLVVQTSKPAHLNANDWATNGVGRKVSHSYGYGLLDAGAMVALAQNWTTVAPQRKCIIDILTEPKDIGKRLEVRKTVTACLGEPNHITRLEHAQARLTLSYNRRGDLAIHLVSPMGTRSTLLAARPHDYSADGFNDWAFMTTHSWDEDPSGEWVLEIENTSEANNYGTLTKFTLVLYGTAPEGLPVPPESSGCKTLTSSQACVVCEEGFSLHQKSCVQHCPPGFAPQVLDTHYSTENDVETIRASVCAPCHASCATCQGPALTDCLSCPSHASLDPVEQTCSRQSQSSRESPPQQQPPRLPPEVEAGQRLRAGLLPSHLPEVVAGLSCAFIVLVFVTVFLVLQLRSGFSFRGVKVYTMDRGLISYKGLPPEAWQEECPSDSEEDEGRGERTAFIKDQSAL

Sequence | furin cleavage Z-score (7.5 min) | furin cleavage Z-score (15 min) | furin cleavage Z-score (30 min)
B1 | 0.0863 (inactive) | 1 | 1.34
B2 | -0.594 (inactive) | 1.74 | -0.243 (inactive)
B3 | 0.328 (inactive) | 0.418 (inactive) | 0.274 (inactive)
B4 | 1.72 | 0.536 (inactive) | 0.579 (inactive)
B5 | 0.956 (inactive) | 1.63 | 1.9
B6 | 1.18 | 0.654 (inactive) | 0.883 (inactive)
B7 | -1.85 (inactive) | -1.89 (inactive) | -0.773 (inactive)
B8 | -0.617 (inactive) | 2.48 | 2.21
B9 | 4.34 (active) | 4.32 (active) | 4.26 (active)
B10 | 3.04 | 0.821 (inactive) | 3.9 (active)
B11 | 1.83 | 3.1 | 0.167 (inactive)
B12 | 1.39 | 1.28 | 0.58 (inactive)
B13 | 0.863 (inactive) | 0.662 (inactive) | 0.635 (inactive)
B14 | -1.24 (inactive) | -0.08 (inactive) | -0.238 (inactive)
B15 | -0.371 (inactive) | 0.166 (inactive) | 0.853 (inactive)
B16 | -0.188 (inactive) | 0.828 (inactive) | 0.793 (inactive)
B17 | 4.05 (active) | 4.27 (active) | 4.75 (active)
B18 | 10.1 (active) | 11.9 (active) | 9.59 (active)
B19 | -1.05 (inactive) | 3.1 | 1.34
B20 | 0.366 (inactive) | 0.384 (inactive) | 0.66 (inactive)
B21 | -1.83 (inactive) | -1.36 (inactive) | 0.113 (inactive)
B22 | -0.627 (inactive) | -0.626 (inactive) | -2 (inactive)
B23 | 0.58 (inactive) | -0.142 (inactive) | 0.811 (inactive)
B24 | 1.18 | 1.38 | 0.416 (inactive)

Sequence | furin cleavage Z-score (7.5 min) | furin cleavage Z-score (15 min) | furin cleavage Z-score (30 min)
B25 | 10.8 (active) | 9.33 (active) | 7.91 (active)
B26 | 10.9 (active) | 12.2 (active) | 8.51 (active)
B27 | 7.44 (active) | 8.25 (active) | 7.09 (active)
B28 | 0.521 (inactive) | 0.407 (inactive) | -1.15 (inactive)
B29 | -0.513 (inactive) | -1.17 (inactive) | -0.0738 (inactive)
B30 | 2.21 | 0.243 (inactive) | -0.391 (inactive)
B31 | -0.488 (inactive) | 0.33 (inactive) | -0.601 (inactive)
B32 | 0.437 (inactive) | 0.0461 (inactive) | -0.276 (inactive)
B33 | -0.221 (inactive) | -1.55 (inactive) | -1.15 (inactive)
B34 | 0.109 (inactive) | 0.25 (inactive) | 0.72 (inactive)
B35 | 1.53 | 0.103 (inactive) | 1.35
B36 | 8.08 (active) | 8.87 (active) | 7.6 (active)
B37 | 8.99 (active) | 8.1 (active) | 8.52 (active)
B38 | 4.34 (active) | 2.4 | 4.26 (active)
B39 | 0.399 (inactive) | -1.73 (inactive) | 0.371 (inactive)
B40 | -2.18 (inactive) | -0.0771 (inactive) | -0.417 (inactive)
B41 | 7.04 (active) | 8.87 (active) | 6.82 (active)
B42 | -0.433 (inactive) | -1.53 (inactive) | -0.417 (inactive)
B43 | -0.371 (inactive) | -0.729 (inactive) | -2.3 (inactive)
B44 | 5.13 (active) | 6.18 (active) | 6 (active)
B45 | -0.162 (inactive) | -0.138 (inactive) | -0.877 (inactive)
B46 | 7.74 (active) | 9.2 (active) | 8.75 (active)
B47 | -0.0202 (inactive) | 0.591 (inactive) | -0.328 (inactive)
